Screens: PubChem, National Center for Advancing Translational Sciences (NCATS)
Giardia FBPA inh-1 = Giardia lamblia aldolase inhibition. A8B2U2. purified Giardia FBPA. Potency, µM (series often up to 59.6 µM), inactives show top-dose activity, negative = inhibition, hits mostly inhibitors. 290,000 tested, 0.71% active; further: potency means the concentration at half of the fitted maximal effect; nearly all actives have a fitted effect of over 55% in size
Target sequence (A8B2U2 whole entry, looked up): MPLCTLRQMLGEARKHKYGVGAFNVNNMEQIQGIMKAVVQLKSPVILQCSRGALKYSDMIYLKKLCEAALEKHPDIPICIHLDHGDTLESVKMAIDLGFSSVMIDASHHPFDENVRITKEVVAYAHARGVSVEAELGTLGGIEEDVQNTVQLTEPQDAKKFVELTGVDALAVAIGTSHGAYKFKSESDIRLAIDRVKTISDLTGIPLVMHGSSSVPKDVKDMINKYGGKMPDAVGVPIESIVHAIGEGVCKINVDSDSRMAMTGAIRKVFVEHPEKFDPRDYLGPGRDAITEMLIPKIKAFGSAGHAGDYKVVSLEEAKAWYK
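Giardia FBPA (40 nM reagent) was preincubated 10 min at RT with compound (up to 57.5 uM final), then substrate plus GAPDH/TPI/NAD/arsenate coupling system with diaphorase/resazurin was added; resorufin fluorescence (525/598 nm) was read after 20 min.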
VACV Venus inh = inhibitors of vaccinia virus (Venus reporter); Vaccinia virus Venus reporter expression, fluorescence; 330,000 tested, 0.46% active; Potency, µM (titrated, usually from 36.5 µM), for inactives: at the top dose activity change, negative = inhibition, hits mostly inhibitors; calls by dose curve; tested in A549 cells; further: potency means the concentration at half of the fitted maximal effect; nearly all actives have a fitted effect of over 30% in size
HCMV antiviral = inhibitors of human cytomegalovirus. HFF cells, HCMV-luciferase reporter, 72 h; stronger effect = lower value. activity change, negative = inhibition, % at 57.5 µM. 410,000 tested, 4.5% active; in the data active means activity change below about -60%; inconclusive means no clear call, values can overlap the other calls; inactive means above about -39%
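Cell-based, HFFs, 1000 cells/well, 16 h 37C; cpds in DMSO + HCMV-luc, MOI 1 PFU/cell; 72 h 37C; OneGlo luminescence after 5 min RT; norm. to buffer vs Salinomycin 10uM.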
FMDV antiviral = antivirals against foot and mouth disease virus; Potency, µM (highest dose often 57.9 µM), for the others: at the top dose activity change, negative = inhibition, hits mostly inhibitors; AID 1159524; 410,000 tested, 1.2% active; FMDV antiviral cell-based qHTS; calls by dose curve; tested in HEK293T cells; further: read-out not given here; potency means the concentration at half of the fitted maximal effect; nearly all actives have a fitted effect of over 45% in size
HCV inh = blocks hepatitis C virus. Huh7.5.1 HCVcc-Cre infection, luciferase reporter, 44 h. Potency, µM (doses to about 41.8 µM), inactives show top-dose activity change, negative = inhibition, hits mostly inhibitors. 340,000 tested, 3.4% active. AID 651820; further: potency means the concentration at half of the fitted maximal effect
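After 44 h co-culture of compound, cells and HCVcc-Cre (~0.5 moi), substrate is added for 15 min at room temperature and luciferase measured over 15 sec. Cells were seeded at 1,000/well and pre-cultured 4 h.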
VACV mCherry inh = inhibitors of vaccinia virus infection (mCherry reporter signal) | Potency, µM (doses to about 36.5 µM), for the others: at the top dose activity change, negative = inhibition, hits mostly inhibitors | 310,000 tested, 0.63% active | Vaccinia virus mCherry reporter infection, fluorescence; calls by dose curve; tested in A549 cells; further: potency means the concentration at half of the fitted maximal effect; nearly all actives have a fitted effect of over 35% in size
Giardia growth = Giardia lamblia growth inhibition | shares compounds with Giardia FBPA inh-1 | Giardia lamblia trophozoite growth inhibition | Potency, µM (highest dose often 57.5 µM), without a hit: at the top dose activity change, negative = inhibition, usual class: inhibitors | 1,500 tested, 5% active | AID 2785;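 further: potency means the concentration at half of the fitted maximal effect; trophozoites exposed to compound for 48 h at 37 °C; nearly all actives have a fitted effect of over 70% in size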
Mammalian tox = counter-screen for Giardia aldolase inhibitors: mammalian cell toxicity; mammalian cell viability counter-screen, qHTS; Potency, µM (titrated, usually from 57.5 µM), for the others: at the top dose viability change, negative = toxicity, usual class: inhibitors; shares compounds with Giardia FBPA inh-1; 1,500 tested, 4% active;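 further: Chinese hamster ovary cells used as mammalian cytotoxicity surrogate; viability measured as cellular ATP by luminescence; potency means the concentration at half of the fitted maximal effect; compound exposure lasted 48 h before reading; nearly all actives have a fitted effect of over 60% in size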
Giardia FBPA inh-2 = confirmation of Giardia fructose-bisphosphate aldolase inhibitors. shares compounds with Giardia FBPA inh-1. purified Giardia aldolase enzyme activity, qHTS. Potency, µM (highest dose often 57.5 µM), for the others: at the top dose activity change, negative = inhibition, hits mostly inhibitors. 1,500 tested, 5% active. AID 2787; further: potency means the concentration at half of the fitted maximal effect; nearly all actives have a fitted effect of over 45% in size
Rabbit aldolase = rabbit FBP aldolase inhibition by Giardia aldolase hits. 1,500 tested, 4% active. Potency, µM (doses to about 57.5 µM), for inactives: at the top dose activity, negative = inhibition, actives largely listed as inhibitors. shares compounds with Giardia FBPA inh-1. Rabbit muscle FBPA enzyme inhibition, selectivity counter-screen; further: potency means the concentration at half of the fitted maximal effect; nearly all actives have a fitted effect of over 60% in size
Target sequence (P00883 whole entry, looked up): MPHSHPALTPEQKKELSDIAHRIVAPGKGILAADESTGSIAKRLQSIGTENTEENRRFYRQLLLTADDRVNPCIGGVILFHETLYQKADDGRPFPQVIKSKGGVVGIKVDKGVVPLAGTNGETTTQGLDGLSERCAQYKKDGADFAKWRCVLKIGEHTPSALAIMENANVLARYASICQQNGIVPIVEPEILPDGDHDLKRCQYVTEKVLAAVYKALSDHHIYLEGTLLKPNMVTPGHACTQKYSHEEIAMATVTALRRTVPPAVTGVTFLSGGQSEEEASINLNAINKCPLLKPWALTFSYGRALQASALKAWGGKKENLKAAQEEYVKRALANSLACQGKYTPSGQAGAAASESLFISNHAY
GAPDH counter = GAPDH inhibition flagged for Giardia aldolase hits; GAPDH coupling enzyme counterscreen, biochemical, qHTS; AID 2795; Potency, µM (titrated, usually from 57.5 µM), for inactives: top-dose activity change, negative = inhibition, actives largely listed as inhibitors; 1,500 tested, 6% active; shares compounds with Giardia FBPA inh-1; further: potency means the concentration at half of the fitted maximal effect; nearly all actives have a fitted effect of over 55% in size
An asterisk follows results filed as active; [ ] = dose if it differs, or a comment. Rows were chosen to be rich in hits. Some 7.5% of all compounds tested hit in one or more screens of this group. Unless noted, the call rests on the fitted dose curve; in most records, active means well fitted curve in the direction sought with a large enough effect; inconclusive means small, poorly fitted or top-dose-only effect, or another doubt; inactive means no such curve, though single readings can be large; an effect the other way counts as inactive or inconclusive. On the % scale 0 is the no-effect control and ±100 the full control effect.

What do the screens show for `Cn1ccnc1C1CCCCN1C(=O)CN1Cc2ccccc2OC(c2ccccc2F)C1` (centres undefined)?
VACV Venus inh: -7%; FMDV antiviral: -3%; VACV mCherry inh: -15%

How did Fc1ccc(CN2CCN3CCCC3C2C2CCCCC2)cc1F (centres undefined) do in these assays?
Giardia FBPA inh-1: -11%; VACV Venus inh: inconclusive; HCMV antiviral: -6; FMDV antiviral: inconclusive; HCV inh: -27%

How did Clc1ccccc1CN1CCN(CCCc2ccccc2)CC1 do in these assays?
Giardia FBPA inh-1: 20µM*; VACV Venus inh: 0%; HCMV antiviral: -12; FMDV antiviral: -19%; HCV inh: -9%; VACV mCherry inh: inactive; Giardia growth: -47%; Mammalian tox: -2%; Giardia FBPA inh-2: -1%; Rabbit aldolase: 7%; GAPDH counter: 9%

What do the screens show for `Fc1ccc(CN2CCN(C(c3ccccc3)c3ccccc3)CC2)cc1`?
Giardia FBPA inh-1: 25µM*; HCMV antiviral: 12; FMDV antiviral: inconclusive; HCV inh: -23%; Giardia growth: inconclusive; Mammalian tox: 19%; Giardia FBPA inh-2: -1%; Rabbit aldolase: 12%; GAPDH counter: -5%

Results for O=C(NCC1CC1)c1nnc2n1CCN(C(=O)c1cccc3c1OCCO3)C2 ?
HCMV antiviral: 11

Results for Cc1c(OCC(F)(F)F)ccnc1CS(=O)c1nc2ccccc2[nH]1 (centres undefined) ?
Giardia FBPA inh-1: -15%; VACV Venus inh: -23%; HCMV antiviral: 22; FMDV antiviral: -13%; HCV inh: inconclusive; VACV mCherry inh: -25%

Results for COc1ccc(-c2cc(C(F)(F)F)n3ncc(C(=O)Nc4c(C)n(C)n(-c5ccccc5)c4=O)c3n2)cc1 ?
Giardia FBPA inh-1: 6%

Results for CN(C(=O)c1cccs1)c1ccc(OCC(=O)Nc2ccc(C(=O)O)cc2)cc1 ?
Giardia FBPA inh-1: 4%; HCMV antiviral: -21; FMDV antiviral: -17%; HCV inh: 13%

Results for O=C(CSC(=S)N1CCCC1)c1cc(Br)cc(Br)c1O ?
Giardia FBPA inh-1: 14µM*; VACV Venus inh: 45%; HCMV antiviral: inconclusive; FMDV antiviral: -15%; HCV inh: 13µM*; VACV mCherry inh: 14%; Giardia growth: inconclusive; Mammalian tox: 25µM*; Giardia FBPA inh-2: -23%; Rabbit aldolase: -26%; GAPDH counter: inconclusive

Results for CCCOc1ccc(-c2nn(-c3ccccc3)cc2C2NC(=O)NC(C)=C2C(=O)OC(C)C)cc1 (centres undefined) ?
VACV Venus inh: -17%; HCMV antiviral: -35; FMDV antiviral: -10%; VACV mCherry inh: inactive

Results for CC(C)OC(=O)Nc1ccc2c(c1)N(C(=O)N1CCN(C)CC1)c1ccccc1CC2 ?
Giardia FBPA inh-1: 16µM*; VACV Venus inh: -12%[7.34 µM]; HCMV antiviral: 45; FMDV antiviral: 24%; HCV inh: inconclusive; VACV mCherry inh: inactive[7.34 µM]; Giardia growth: 8.9µM*; Mammalian tox: 1.8µM*; Giardia FBPA inh-2: 2%; Rabbit aldolase: 9%; GAPDH counter: 6%

What do the screens show for `CCN(C(=O)c1cc(S(=O)(=O)N2CCOCC2)cn1C)c1cccc(C)c1`?
Giardia FBPA inh-1: 13µM*; VACV Venus inh: -10%; HCMV antiviral: inconclusive; FMDV antiviral: -7%; HCV inh: 18%; VACV mCherry inh: inactive; Giardia growth: 28%; Mammalian tox: -5%; Giardia FBPA inh-2: 10%; Rabbit aldolase: 0%; GAPDH counter: 2%

What do the screens show for `O=C(COC(=O)c1ccccc1C(=O)c1ccc(Cl)cc1)NCc1ccccc1`?
Giardia FBPA inh-1: -25%; HCMV antiviral: -32; FMDV antiviral: -17%; HCV inh: -12%

Results for COc1ccccc1-n1c(CNC(=O)c2ccco2)n[nH]c1=S ?
Giardia FBPA inh-1: 11µM*; VACV Venus inh: -7%; HCMV antiviral: 8; FMDV antiviral: 3%; HCV inh: 8%; VACV mCherry inh: -14%; Giardia growth: 52%; Mammalian tox: 9%; Giardia FBPA inh-2: 2%; Rabbit aldolase: 1%; GAPDH counter: 13%

What do the screens show for `CCOC(=O)C1CCN(C(=O)C2COc3ccccc3C2)CC1` (centres undefined)?
VACV Venus inh: -12%; HCMV antiviral: -24; FMDV antiviral: -4%; VACV mCherry inh: -9%

What do the screens show for `CN1/C(=C\C(=O)CSc2cccc[n+]2[O-])C(C)(C)c2ccccc21`?
Giardia FBPA inh-1: 11µM*; VACV Venus inh: 9%; HCMV antiviral: -16; FMDV antiviral: 0%; HCV inh: inconclusive; VACV mCherry inh: 3%; Giardia growth: -21%; Mammalian tox: 24%; Giardia FBPA inh-2: -3%; Rabbit aldolase: 7%; GAPDH counter: 2%

What do the screens show for `Cc1nnc(NC(=O)CN2CCN(Cc3ccc(F)cc3Cl)CC2)s1`?
Giardia FBPA inh-1: 3.2µM*; HCMV antiviral: 12; FMDV antiviral: -17%; HCV inh: -2%; Giardia growth: 23%; Mammalian tox: -11%; Giardia FBPA inh-2: 6%; Rabbit aldolase: 6%; GAPDH counter: 17%

Results for COc1cccc(-c2nc(Oc3cc(C)cc(C)c3)c3ccccc3n2)c1O ?
Giardia FBPA inh-1: 1%; HCV inh: 6%

Results for CC(NCc1cccc(OCc2ccccc2)c1)C(O)c1ccccc1 (centres undefined) ?
Giardia FBPA inh-1: 1%; HCMV antiviral: inconclusive; FMDV antiviral: inconclusive; HCV inh: inconclusive
